Rows were chosen to be rich in hits. Some 3.4% of all compounds tested hit in one or more screens of this group.
TWEAK-Fn14 inh: inhibitors of TWEAK-Fn14 interaction signaling. hit rate 2% among 360,000. TWEAK-stimulated Fn14 reporter cells, luciferase luminescence, 8 h. inhibition, % at 10 µM; in the data active = inhibition above about 50%
Shn3 3UTR inh: Schnurri-3 reporter inhibition in Clone20 osteoblasts. Clone20 osteoblast Shn3 3'UTR firefly luciferase, 24 h. inhibition, % at 12.5 µM. hit rate 0.52% among 360,000. AID 588674;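 active = mean inhibition of at least 75% with every replicate also reaching 75%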;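 also: 0% = median of neutral control wells and 100% = pilot-screen positive control compound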
LMP1 NFkB inh: Epstein-Barr LMP1 NF-kappaB reporter inhibition; hit rate 0.69% among 350,000; inhibition, % at 12.5 µM; LMP1-induced NF-kappaB luciferase reporter cells, luminescence; in the data active = inhibition above about 41%;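 also: 0% = neutral control wells and 100% = reference inhibitor control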
TROY signal inh: blocks TROY-dependent signaling in reporter cells. Q293 LMP1-TROYcd NF-kB luciferase reporter, 4 h. AID 1347056. hit rate 0.98% among 360,000. inhibition, % at 10 µM;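 active = compounds whose plate-normalised and pattern-corrected inhibition of the luciferase reporter signal at the single screening dose is 50% or more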
HIF-2a inh: inhibitors of HIF-2a; 786-0 RCC cells HIF-2a reporter, luciferase luminescence, overnight; hit rate 0.72% among 360,000; inhibition, % at 18.8 µM;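 active = inhibition of the luminescence signal of 40% or more relative to plate controls, in a single-dose primary screen at 18.75 µM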
MITF TRPM1 inh: reduces MITF-dependent TRPM1 promoter luciferase signal | AID 488899 | SK-MEL-5 TRPM1 promoter luciferase, 24 h | hit rate 0.83% among 330,000 | inhibition, % at 12.5 µM;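 active = mean inhibition across replicates of 60% or more, whatever share of single replicates reaches that level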
* hit, by the source's call; . = not tested or not shown.

SMILES	TWEAK-Fn14 inh	Shn3 3UTR inh	LMP1 NFkB inh	TROY signal inh	HIF-2a inh	MITF TRPM1 inh
COc1cc(/C=C(\C#N)c2nc3ccc(C)cc3[nH]2)cc([N+](=O)[O-])c1O	51*	-64	-64	-23	-207	-19
Cc1cc(C(=O)Nc2ccc(S(=O)(=O)N3CCCC3)cc2)no1	17	-13	3	1	-1	0
Cc1ccccc1NS(=O)(=O)c1ccc2oc(=O)ccc2c1	7	13	-7	13	7	-2
Cc1nc2ccc(C(=O)N3CCN(C(=O)c4ccco4)CC3)cn2c1N(C)C(=O)CCc1ccccc1	19	-12	.	9	7	.
CCN(Cc1ccccc1)c1ccc(/C=C(\C#N)c2ccccn2)cc1	-1	-43	-48	-11	-267	-112
Cc1ccc(SCC(=O)OCC(=O)N(CCC#N)c2ccccc2)cc1C	-4	-25	-5	8	-3	2
CN(Cc1ccco1)S(=O)(=O)c1cc(F)ccc1CN1C(=O)c2cccnc2C1=O	23	2	5	11	10	5
c1cc2c(c(CC3CO3)c1CC1CO1)OCCOCCOCCOCCO2 (stereo unspecified)	1	0	-8	-4	8	.
CN(C)CCNC(=O)c1cccc(-c2cnc3c(NC=O)cc(-c4ccc(S(C)(=O)=O)cc4)cn23)c1	4	-15	.	-12	-10	.
Cc1ccc(NC2Sc3ccccc3NC2=O)cc1 (stereo unspecified)	56*	-79	-1	9	-199	-70
COc1ccc(/C(O)=C2/C(=O)C(=O)N(CCCN3CCOCC3)C2c2ccc(Cl)cc2)cc1 (stereo unspecified)	9	5	0	-2	3	.
Cn1c(-c2ccccc2)cc2onc(-c3ccccc3)c2c1=O	91*	39	39	73*	-5	8
NC(c1ccccc1)c1cccs1 (stereo unspecified)	7	1	.	-8	9	.
O=C(Nc1ccc(N2CCCC2)c(Cl)c1)c1cccnc1	83*	-46	-10	.	-54	-79
Cc1ccc(NC(=O)c2cc(S(=O)(=O)N3CCCC3)cn2C)cc1	25	9	-1	-5	-6	.
Cc1cc(C)c(S(=O)(=O)N/N=C/c2ccc3c(c2)OCO3)c(C)c1	6	-23	-8	-17	-40	3
Cc1cccc(C(=O)Nc2ccc3c(c2)nc(C)n3C)c1	59*	-2	12	19	-65	2
Cc1ccc(C(=O)Oc2coc(CSc3nnc(NC(=O)C4CC4)s3)cc2=O)cc1C	44	1	-3	82*	7	-6
O=C1c2ccccc2S(=O)(=O)c2cc(N3CCOCC3)ccc21	71*	39	31	44	-44	22
CC(=NNc1nc2ccccc2s1)c1ncccn1	31	83	63*	-8	-172	35
CSc1ccc(S(=O)(=O)N(CC(=O)NN=C2CCN(C)CC2)c2ccc(C)cc2)cc1	-24	-20	-2	26	21	-5
C#CCN(C[C@H]1[C@H](OC(=O)Nc2c(C)noc2C)[C@H](OC(=O)Nc2c(C)noc2C)C[C@H]2C(=O)N(c3ccccc3)C(=O)[C@@H]12)S(=O)(=O)c1ccc(C)cc1	13	3	0	-2	1	.
Cc1ccccc1C(=O)N1CCN(c2ccc(NC(=O)c3ccco3)cc2Cl)CC1	-22	54	51*	34	15	16
COc1ccc(C2=NN(C(=O)CSC3=NN4CCCC(=O)N=C4S3)C(c3cccc(OC)c3OC)C2)cc1 (stereo unspecified)	11	1	77*	16	11	10
COc1ccc(-n2ncc(C(C)NS(=O)(=O)c3cc(C)sc3C)c2C)cc1 (stereo unspecified)	10	4	2	-2	-4	.
SMILES	TWEAK-Fn14 inh	Shn3 3UTR inh	LMP1 NFkB inh	TROY signal inh	HIF-2a inh	MITF TRPM1 inh
O=C(N/N=C\c1ccc(-c2ccccc2[N+](=O)[O-])o1)C1COc2ccccc2O1 (stereo unspecified)	19	-23	2	2	0	21
COc1ccc(CCNC(=O)CC(C)S(=O)(=O)c2ccc3c(c2)NC(=O)CO3)cc1OC (stereo unspecified)	9	-11	2	-3	2	0
CC1Sc2ccc(S(=O)(=O)N3CCC(C(=O)Nc4cccc(Cl)c4)CC3)cc2NC1=O (stereo unspecified)	33	90*	6	36	-12	8
COc1ccc(Cl)cc1NC(=O)c1cnc2n(c1=O)CCS2	53*	-25	-24	48	-54	-14
CCCCCCN1C2=NCCN2c2ccccc21	-7	-8	12	11	4	7
COC1=C(C)C(=O)C2=C(C1=O)C1C3CC4=C(C(=O)C(OC)=C(C)C4=O)C(CNC(=O)C(C)=O)N3C(C#N)C(C2)N1C (stereo unspecified)	100*	94*	77*	63*	78*	114*
CCc1nc2ccc(C(=O)NCCCN3CCCC3=O)cn2c1N(C=O)CC	6	-32	.	-2	1	.
COc1ccc(NC(=O)CSc2ncccc2C(=O)OC(C)C)cc1OC	14	87*	21	21	-17	30
CCOC(=O)CSC1=NC(=O)/C(=C\c2ccc(Cl)cc2)S1	-16	20	-11	-23	-172	66*
NC(=O)C(CCc1nc2ccccc2[nH]1)NS(=O)(=O)c1ccccc1 (stereo unspecified)	7	13	-2	-11	4	.
CCCCN1C(=O)C(CC(=O)NCc2ccco2)CC(C(=O)N(C(C)C)C(C)C)=C1C (stereo unspecified)	14	-12	.	-12	10	.
COCc1cc(=O)[nH]c(Nc2nc3ccc(C)cc3o2)n1	106*	62	2	-24	-113	5
O=C1c2cc3c(cc2CCC1c1ccc2c(c1)OCO2)OCO3 (stereo unspecified)	-12	-15	-17	-28	-193	.
CCOc1ccc(NS(=O)(=O)c2cnc(Cl)c(Cl)c2)cc1	53*	1	5	29	35	-14
COc1ccc2nc(NN=C(C)c3ccccn3)cc(C)c2c1	26	86*	79*	-51	-359	77*
CC1(C(=O)NS(=O)(=O)C2CC2)CCN(C(=O)c2ccc3c(c2)OCO3)C1 (stereo unspecified)	11	11	.	6	2	.
N#C/C(=C/c1ccc(N2CCCCCC2)o1)c1cccc(F)c1	24	95*	-25	14	-286	-85
CCCCN(C=O)c1c(CC)nc2c(OCC(=O)c3ccc(F)cc3)cccn12	-16	-9	.	-31	-70	.

Screens (PubChem BioAssay)
